Test results from PubChem BioAssay AID1159580 (chemical genetic matrix, 2015).
About 2,000 (36%) of roughly 5,500 compounds were called active. About 18% were inconclusive and are not listed. Cut-off read from the data, not from the text of the source: active = normalized growth mostly below about 0.91 (no sharp cut-off); inconclusive = no clear call, values can overlap the other calls; inactive = mostly above about 0.92. The list shows a part of the results.

Experiment: chemical genetic growth profiling, strain panel (AID 1159580);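 note: tested at 20 µM; growth read once vehicle control cultures reached saturation at 30 °C; 1 = growth at the plate median or of vehicle wells; lower values mean less growth of the strain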
Details: growth OD

Measured: normalized growth

NC[C@@H]1O[C@H](O[C@@H]2[C@@H](CO)OC(O[C@@H]3[C@@H](O)[C@H](N)C[C@H](N)[C@H]3OC3O[C@H](CN)[C@@H](O)[C@H](O)[C@H]3N)[C@@H]2O)[C@H](N)[C@@H](O)[C@@H]1O (some centres not stated)
inactive: S. cerevisiae deletion strains, locus YJR075W, strain HOC1, stronger effect = lower value 1.02 | S. cerevisiae deletion strains, locus YKL009W, strain mrt4, stronger effect = lower value 1.06 | S. cerevisiae deletion strains, locus YKL068W, stronger effect = lower value 1.01 | S. cerevisiae deletion strains, locus YKL085W, strain MDH1 (second series), stronger effect = lower value 1.01 | S. cerevisiae deletion strains, locus YKL085W, strain MDH1, stronger effect = lower value 1.01 | S. cerevisiae deletion strains, locus YKL160W, strain elf1, stronger effect = lower value 1.02 | S. cerevisiae deletion strains, locus YKL190W, strain CNB1, stronger effect = lower value 1 | S. cerevisiae deletion strains, locus YKR001C, strain vps1, stronger effect = lower value 1.04 | S. cerevisiae deletion strains, locus YKR026C, strain gcn3, stronger effect = lower value 1.03 | S. cerevisiae deletion strains, locus YKR091W, strain srl3, stronger effect = lower value 1.02 | S. cerevisiae deletion strains, locus YLL001W, strain dnm1, stronger effect = lower value 1.06 | S. cerevisiae deletion strains, locus YLL026W, stronger effect = lower value 1.02 | S. cerevisiae deletion strains, locus YLL041C, strain sdh2, stronger effect = lower value 1.02 | S. cerevisiae deletion strains, locus YLR027C, strain aat2, stronger effect = lower value 1.01 | S. cerevisiae deletion strains, locus YLR039C, strain RIC1, stronger effect = lower value 0.973 | S. cerevisiae deletion strains, locus YLR058C, strain SHM2, stronger effect = lower value 1 | S. cerevisiae deletion strains, locus YLR102C, strain apc9, stronger effect = lower value 1.02 | S. cerevisiae deletion strains, locus YLR113W, strain HOG1, stronger effect = lower value 0.981 | S. cerevisiae deletion strains, locus YLR221C, strain rsa3, stronger effect = lower value 1.04 | S. cerevisiae deletion strains, locus YLR258W, strain gsy2, stronger effect = lower value 1.01 | S. cerevisiae deletion strains, locus YLR262C, strain YPT6 (second series), stronger effect = lower value 1.03 | S. cerevisiae deletion strains, locus YLR262C, strain YPT6, stronger effect = lower value 1.02 | S. cerevisiae deletion strains, locus YLR268W, strain sec22, stronger effect = lower value 1.05 | S. cerevisiae deletion strains, locus YLR320W, strain mms22, stronger effect = lower value 1.05 | S. cerevisiae deletion strains, locus YLR330W, strain CHS5, stronger effect = lower value 0.996 | S. cerevisiae deletion strains, locus YLR342W, strain FKS1 (second series), stronger effect = lower value 1.03 | S. cerevisiae deletion strains, locus YLR342W, strain FKS1, stronger effect = lower value 1.03 | S. cerevisiae deletion strains, locus YLR357W, strain rsc2, stronger effect = lower value 1.04 | S. cerevisiae deletion strains, locus YLR370C, strain arc18, stronger effect = lower value 1.04 | S. cerevisiae deletion strains, locus YLR371W, strain rom2, stronger effect = lower value 1.02 | S. cerevisiae deletion strains, locus YLR384C, strain iki3, stronger effect = lower value 1.03 | S. cerevisiae deletion strains, locus YLR418C, strain cdc73, stronger effect = lower value 1.04 | S. cerevisiae deletion strains, locus YML016C, strain PPZ1, stronger effect = lower value 1.01 | S. cerevisiae deletion strains, locus YML032C, strain rad52, stronger effect = lower value 1.02 | S. cerevisiae deletion strains, locus YML120C, strain ndi1, stronger effect = lower value 1.05 | S. cerevisiae deletion strains, locus YML124C, strain tub3, stronger effect = lower value 1.01 | S. cerevisiae deletion strains, locus YMR058W, strain fet3, stronger effect = lower value 1.03 | S. cerevisiae deletion strains, locus YMR078C, strain ctf18, stronger effect = lower value 1.04 | S. cerevisiae deletion strains, locus YMR125W, strain sto1, stronger effect = lower value 1.04 | S. cerevisiae deletion strains, locus YMR129W, stronger effect = lower value 1.02 | S. cerevisiae deletion strains, locus YMR205C, strain PFK2, stronger effect = lower value 1.03 | S. cerevisiae deletion strains, locus YMR223W, strain ubp8, stronger effect = lower value 1 | S. cerevisiae deletion strains, locus YMR231W, strain pep5, stronger effect = lower value 1.03 | S. cerevisiae deletion strains, locus YMR263W, strain SAP30, stronger effect = lower value 1.01 | S. cerevisiae deletion strains, locus YMR307W, strain GAS1, stronger effect = lower value 1.1 | S. cerevisiae deletion strains, locus YNL067W, strain RPL9B, stronger effect = lower value 1.02 | S. cerevisiae deletion strains, locus YNL071W, strain lat1, stronger effect = lower value 1.03 | S. cerevisiae deletion strains, locus YNL128W, strain TEP1, stronger effect = lower value 1.02 | S. cerevisiae deletion strains, locus YNL153C, strain GIM3, stronger effect = lower value 1 | S. cerevisiae deletion strains, locus YNL183C, strain NPR1, stronger effect = lower value 0.944 | S. cerevisiae deletion strains, locus YNL209W, strain ssb2, stronger effect = lower value 1.03 | S. cerevisiae deletion strains, locus YNL233W, strain BNI4, stronger effect = lower value 0.985 | S. cerevisiae deletion strains, locus YNL248C, strain rpa49, stronger effect = lower value 0.992 | S. cerevisiae deletion strains, locus YNL250W, strain rad50, stronger effect = lower value 1 | S. cerevisiae deletion strains, locus YNL271C, strain bni1, stronger effect = lower value 1.02 | S. cerevisiae deletion strains, locus YNL298W, strain CLA4, stronger effect = lower value 1.01 | S. cerevisiae deletion strains, locus YNL307C, strain MCK1, stronger effect = lower value 1.02 | S. cerevisiae deletion strains, locus YNL322C, strain KRE1 (second series), stronger effect = lower value 1.04 | S. cerevisiae deletion strains, locus YNL322C, strain KRE1, stronger effect = lower value 0.997 | S. cerevisiae deletion strains, locus YNR049C, strain mso1, stronger effect = lower value 1.03 | S. cerevisiae deletion strains, locus YNR052C, strain pop2, stronger effect = lower value 1.01 | S. cerevisiae deletion strains, locus YOL006C, strain TOP1, stronger effect = lower value 0.979 | S. cerevisiae deletion strains, locus YOL012C, strain htz1 0.869 | S. cerevisiae deletion strains, locus YOL147C, strain pex11, stronger effect = lower value 1.01 | S. cerevisiae deletion strains, locus YOR001W, strain rrp6, stronger effect = lower value 0.982 | S. cerevisiae deletion strains, locus YOR061W, strain CKA2, stronger effect = lower value 1.01 | S. cerevisiae deletion strains, locus YOR069W, strain VPS5, stronger effect = lower value 1 | S. cerevisiae deletion strains, locus YOR070C, strain gyp1, stronger effect = lower value 1.03 | S. cerevisiae deletion strains, locus YOR080W, strain dia2, stronger effect = lower value 1.03 | S. cerevisiae deletion strains, locus YOR083W, strain WHI5, stronger effect = lower value 1.02 | S. cerevisiae deletion strains, locus YOR106W, strain vam3, stronger effect = lower value 1.04 | S. cerevisiae deletion strains, locus YOR136W, strain idh2, stronger effect = lower value 1.01 | S. cerevisiae deletion strains, locus YOR144C, strain elg1, stronger effect = lower value 1.02 | S. cerevisiae deletion strains, locus YOR184W, strain ser1, stronger effect = lower value 1.03 | S. cerevisiae deletion strains, locus YOR231W, strain MKK1, stronger effect = lower value 1.01 | S. cerevisiae deletion strains, locus YOR265W, strain rbl2, stronger effect = lower value 1.02 | S. cerevisiae deletion strains, locus YOR270C, strain vph1, stronger effect = lower value 1.06 | S. cerevisiae deletion strains, locus YOR290C, strain snf2, stronger effect = lower value 1.04 | S. cerevisiae deletion strains, locus YOR316C, strain cot1, stronger effect = lower value 1.03 | S. cerevisiae deletion strains, locus YPL051W, strain arl3, stronger effect = lower value 1.01 | S. cerevisiae deletion strains, locus YPL055C, strain LGE1, stronger effect = lower value 0.973 | S. cerevisiae deletion strains, locus YPL078C, strain atp4, stronger effect = lower value 1.01 | S. cerevisiae deletion strains, locus YPL106C, strain sse1, stronger effect = lower value 1.01 | S. cerevisiae deletion strains, locus YPL240C, strain hsp82, stronger effect = lower value 1.03 | S. cerevisiae deletion strains, locus YPL241C, strain CIN2, stronger effect = lower value 0.998 | S. cerevisiae deletion strains, locus YPL256C, strain CLN2, stronger effect = lower value 0.997 | S. cerevisiae deletion strains, locus YPR119W, strain clb2, stronger effect = lower value 1.02 | S. cerevisiae deletion strains, locus YPR141C, strain kar3, stronger effect = lower value 1.02 | S. cerevisiae deletion strains, locus YPR163C, strain tif3, stronger effect = lower value 1.03 | S. cerevisiae deletion strains, locus YPR167C, strain met16, stronger effect = lower value 1.02 | S. cerevisiae deletion strains, strain wtn01, stronger effect = lower value 1.03 | S. cerevisiae strains, strain wild type, stronger effect = lower value 1.01
